Results filed as inconclusive are left out. Calls of active or inactive are those of the source. Unless noted, calls come from the whole dose curve.
assay: Confirmation and Secondary Assay for Modulators of Hemoglobin Beta Chain Splicing at IVS2 705 locus (AID 930; active = well fitted activation curve with a large enough effect;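 note: HeLa cells stably expressing the EGFP-705 splicing reporter; % of control where 0% means no effect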); conditions: HeLa EGFP-705 splicing reporter, GFP fluorescence, 48 h; series mostly up to 46.1 µM
Procedure, shortened: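 HeLa cells stably carrying EGFP interrupted by mutant beta-globin IVS2-705 intron (CMV-driven) were seeded at 500 cells/well, treated next day with compound for 2 days at 37C; corrected splicing restores EGFP, read as total peak GFP intensity per well.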

Potency, inactive:
CC(=O)OC1CC(OC(C)=O)[C@]2(C)C(CC(=O)[C@]3(C)C2CC[C@@]2(C)C(C(=O)O)OC(=O)C4OC423)C1(C)C (some centres undefined)
COC1=CC(=O)C(C(=O)c2ccccc2)=CC1=O
COc1ccc(C2CC(=O)c3c(O)cc(O)cc3O2)cc1O (centres undefined)
COc1ccc(-c2coc3c(O)c(OC)ccc3c2=O)cc1
COC(=O)/C(=C1\OC(=O)C(c2ccccc2)C1=O)c1ccccc1 (centres undefined)
COC(=O)C1OC(=O)C2O[C@@]23[C@]2(C)C(OC(C)=O)CC4C(C)(C)C(=O)CC[C@]4(C)C2CC[C@@]13C (some centres undefined)
O=c1c(O)c(-c2ccccc2)oc2cccc(O)c12
Cc1cc(O)c(C=O)c(O)c1C(=O)O
O=C(NC1CCCCC1)NC1CCCCC1
CC1(C)OC2CC3C4CC(F)C5=CC(=O)C=C[C@@]5(C)[C@@]4(F)C(O)C[C@@]3(C)[C@]2(C(=O)CO)O1 (some centres undefined)
O=c1cc(-c2ccccc2)oc2cccc(O)c12
COC(=O)CC1C(C)(C)C2(O)OC34CC2C(=O)[C@@]1(C)C3CC[C@]1(C)C4=CC(=O)OC1c1ccoc1 (some centres undefined)
CC1CC2C3CCC4=CC(=O)C=C[C@]4(C)[C@@]3(Cl)C(O)C[C@]2(C)C1(OC(=O)c1ccco1)C(=O)CCl (some centres undefined)
S=c1ccss1
CC1(C)C(O)C=C[C@@]2(C)C1CC(=O)O[C@@]1(C)C3=CC(=O)OC(c4ccoc4)[C@]3(C)CCC21 (some centres undefined)
COc1ccc(-c2coc3cc(O)ccc3c2=O)c(OC)c1
COc1cc(O)cc(OC)c1OC
CC1CC[C@@]23CCC4(C)[C@@]5(C)CCC6C(C)(C)C(O)CC[C@@]6(C)C5C=C[C@@]4(OC2=O)C3C1C (some centres undefined)
CC1(C)CC[C@]2(C(=O)O)CC[C@@]3(C)C(=CCC4[C@@]5(C)CCC(O)[C@@](C)(CO)C5CC[C@@]43C)C2C1 (some centres undefined)
COC(=O)c1cc(OC)c(=O)c2c(OC)c(OC)ccc2c1
COc1ccc(C2CC(=O)c3ccc(OC)cc3O2)cc1 (centres undefined)
CCOC(=O)C(Cc1ccc(O)cc1)NC(C)=O (centres undefined)
COc1ccc(C(=O)c2ccc(O)cc2)c(O)c1O
CC(C)=CCOc1cc2oc(=O)ccc2cc1O

assay: qHTS Assay for Lipid Storage Modulators (AID 1519); conditions: Drosophila S3 cells, BODIPY lipid droplet/cell ratio, laser cytometry; at 57.5 µM (top of the series); cells loaded with oleic acid; note: % is set by controls: 0 for no effect and ±100 for the full control effect
Procedure, shortened: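 Cells seeded at 5,000 per well were treated with compounds over a concentration series and loaded with oleic acid (400 uM, as added). Lipid droplet fluorescence (488 nm excitation, 500-530 nm channel) was read by laser-scanning cytometry and normalized to 20 uM Triacsin C.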

Activity change, negative = inhibition, inactive:
COc1cc(-c2cc(=O)c3c(O)c(OC)c(OC)c(OC)c3o2)cc(OC)c1OC 0.715%
C#C[C@]1(O)CCC2C3CCC4=Cc5oncc5C[C@@]4(C)C3CC[C@@]21C (some centres undefined) 9.19%
CC(=O)OC1CC2C(C)(C)C=CC(=O)[C@@]2(C)C2CC[C@@]3(C)C(c4ccoc4)OC(=O)C4OC43[C@]12C (some centres undefined) 5.35%
CC1(C)CCC2(C(=O)O)CC[C@]3(C)C(=CCC4[C@]5(C)CCC(O)C(C)(C)C5C(O)C[C@]43C)C2C1 (some centres undefined) 10.3%
CC1(C)C(=O)C2C[C@]3(O)C4=CC(=O)OC(c5ccoc5)[C@]4(C)CCC3[C@](C)(C2=O)C1CC(=O)O (some centres undefined) 3.73%
Cc1cc(=O)oc2c(O)c(O)ccc12 -5.44%
C#C[C@@]1(O)CCC2C3CCC4=CC(=O)CCC4C3CC[C@@]21CC (some centres undefined) 8.95%
C[C@@H]1CCC2[C@](C)(CO)C(O)CC[C@@]2(C)[C@@]12CC[C@](CO)(CCO)O2 (some centres undefined) 5.37%
CC1(C)CCCC2(C)C3C(O)CC2(C)C(O)C31 (centres undefined) 1.58%
COc1ccc2c(c1OC)C(=O)O[C@H]2C1c2c(cc3c(c2OC)OCO3)CCN1C (some centres undefined) 8.59%
CC(=O)O[C@](C)(CCC=C(C)C)C1CC=C(C)CC1 (some centres undefined) 3.31%
COc1ccc(C2Oc3cc(OC)cc(OC)c3CC2O)cc1 (centres undefined) 5.15%
COc1cccc(O)c1O 7.71%
CC1(C)C[C@@H]2C(=O)CCC3O[C@@]3(C)CCC21 (some centres undefined) 3.76%
CC(=O)OCC(=O)[C@]1(O)C(C)CC2C3CCC4=CC(=O)C=C[C@@]4(C)[C@]3(F)C(O)C[C@@]21C (some centres undefined) -6.8%
O=C1c2ccccc2C(=O)c2c(O)c(O)cc(O)c21 12.2%
CC(=O)OC1CC(OC(C)=O)[C@]2(C)C(CC(=O)[C@]3(C)C2CC[C@@]2(C)C(C(=O)O)OC(=O)C4OC423)C1(C)C (some centres undefined) 3.41%
COC1=CC(=O)C(C(=O)c2ccccc2)=CC1=O 9.22%
COc1ccc(C2CC(=O)c3c(O)cc(O)cc3O2)cc1O (centres undefined) 3.83%
COc1ccc(-c2coc3c(O)c(OC)ccc3c2=O)cc1 2.6%
COC(=O)/C(=C1\OC(=O)C(c2ccccc2)C1=O)c1ccccc1 (centres undefined) 5.87%
COC(=O)C1OC(=O)C2O[C@@]23[C@]2(C)C(OC(C)=O)CC4C(C)(C)C(=O)CC[C@]4(C)C2CC[C@@]13C (some centres undefined) -1.69%
O=c1c(O)c(-c2ccccc2)oc2cccc(O)c12 9.45%
Cc1cc(O)c(C=O)c(O)c1C(=O)O 3.98%
O=C(NC1CCCCC1)NC1CCCCC1 9.61%
CC1(C)OC2CC3C4CC(F)C5=CC(=O)C=C[C@@]5(C)[C@@]4(F)C(O)C[C@@]3(C)[C@]2(C(=O)CO)O1 (some centres undefined) 3.9%
O=c1cc(-c2ccccc2)oc2cccc(O)c12 19.1%
COC(=O)CC1C(C)(C)C2(O)OC34CC2C(=O)[C@@]1(C)C3CC[C@]1(C)C4=CC(=O)OC1c1ccoc1 (some centres undefined) 4.29%
CC1CC2C3CCC4=CC(=O)C=C[C@]4(C)[C@@]3(Cl)C(O)C[C@]2(C)C1(OC(=O)c1ccco1)C(=O)CCl (some centres undefined) 12.6%
S=c1ccss1 7.62%
CC1(C)C(O)C=C[C@@]2(C)C1CC(=O)O[C@@]1(C)C3=CC(=O)OC(c4ccoc4)[C@]3(C)CCC21 (some centres undefined) 9.57%
COc1ccc(-c2coc3cc(O)ccc3c2=O)c(OC)c1 -0.403%
COc1cc(O)cc(OC)c1OC 1.28%
CC1CC[C@@]23CCC4(C)[C@@]5(C)CCC6C(C)(C)C(O)CC[C@@]6(C)C5C=C[C@@]4(OC2=O)C3C1C (some centres undefined) 1.82%
CC1(C)CC[C@]2(C(=O)O)CC[C@@]3(C)C(=CCC4[C@@]5(C)CCC(O)[C@@](C)(CO)C5CC[C@@]43C)C2C1 (some centres undefined) 1.32%
COC(=O)c1cc(OC)c(=O)c2c(OC)c(OC)ccc2c1 6.06%
COc1ccc(C2CC(=O)c3ccc(OC)cc3O2)cc1 (centres undefined) 10.2%
CCOC(=O)C(Cc1ccc(O)cc1)NC(C)=O (centres undefined) 7.38%
COc1ccc(C(=O)c2ccc(O)cc2)c(O)c1O 4.3%
CC(C)=CCOc1cc2oc(=O)ccc2cc1O 12.4%

Reference: PubChem BioAssay (NCATS)
